Vif-A3G inh: qHTS for Inhibitors of Vif-A3G Interactions: qHTS | DNA dC->dU-editing enzyme APOBEC-3G (Homo sapiens), Q9HC16 | HeLa A3G-eYFP + Vif (tagged APOBEC3G with the HIV-1 protein that degrades it), YFP fluorescence, overnight | Potency, µM (highest dose often 46.1 µM), without a hit: at the top dose activity, negative = active, hits mostly inhibitors | 0.076% of 410,000 active; note: % is set by controls: 0 for no effect and ±100 for the full control effect; nearly all actives have a fitted effect of over 60% in size
Target sequence (Q9HC16 whole entry, looked up): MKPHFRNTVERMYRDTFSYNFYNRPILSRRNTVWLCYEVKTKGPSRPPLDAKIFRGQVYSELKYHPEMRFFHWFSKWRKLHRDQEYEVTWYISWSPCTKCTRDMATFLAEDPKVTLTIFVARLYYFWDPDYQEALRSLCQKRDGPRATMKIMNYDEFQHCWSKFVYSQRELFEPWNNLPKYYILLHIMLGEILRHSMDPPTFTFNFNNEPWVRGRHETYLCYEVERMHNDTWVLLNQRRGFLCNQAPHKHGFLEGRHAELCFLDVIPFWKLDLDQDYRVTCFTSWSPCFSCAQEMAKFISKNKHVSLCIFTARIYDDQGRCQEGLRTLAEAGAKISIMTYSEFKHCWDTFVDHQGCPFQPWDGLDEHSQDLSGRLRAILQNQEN
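HeLa cells stably expressing Vif and C-terminally eYFP-tagged A3G, seeded overnight at 37 deg C, then exposed to compound by pintool overnight at 37 deg C. Rise in yellow fluorescence (Ex 488/Em 500-530, Acumen) marks blocked Vif-driven A3G degradation.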
Vif-APOBEC3F blk: qHTS for Inhibitors of Vif-A3F Interactions: qHTS; HeLa A3F-eYFP + Vif (tagged APOBEC3F with the HIV-1 protein that degrades it), YFP fluorescence increase; Potency, µM (top dose mostly 46.1 µM), without a hit: at the top dose activity, negative = active; 0.2% of 390,000 active; AID 602313, 2012; note: % of control where 0% means no effect; nearly all actives have a fitted effect of over 65% in size
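HeLa cells stably expressing A3F-eYFP plus Vif, plated and incubated overnight at 37 deg C, then exposed to compounds overnight at 37 deg C. Blocked degradation read as raised yellow fluorescence (Ex 488/Em 500-530).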
Epigenetic derep: Quantitative High-Throughput Screen for Regulators of Epigenetic Control. 0.2% of 280,000 active. murine LDR cells, GFP reporter derepression, 30 h. Potency, µM (highest dose often 53.9 µM), for the others: top-dose GFP activation, hits mostly activators; note: % of control where 0% means no effect; nearly all actives have a fitted effect of over 60% in size
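Derepression of a silenced CMV-GFP reporter in murine LDR cells is scored by enumerating GFP-positive cells with a laser-scanning microplate cytometer after 30 hours of treatment at 37 C.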
* = called active by the depositor. An excerpt weighted towards active compounds, which were near 0.34% of everything screened. Calls come from the whole dose curve; as a rule, active = well fitted curve in the direction sought with a large enough effect; inconclusive = small, poorly fitted or top-dose-only effect, or another doubt; inactive = no such curve, though single readings can be large; an effect the other way counts as inactive or inconclusive. Potency is the fitted concentration of half-maximal effect.

Results for CCCN1C(=O)/C(=C/c2c(N3CCNC(=O)C3CC(=O)OC)nc3c(C)cccn3c2=O)SC1=S (stereo not given) ?
Epigenetic derep: 14.1µM*

How did O=C(C[n+]1c(Cl)cc(Cl)c2ccccc21)c1ccccc1 do in these assays?
Vif-A3G inh: -25.0%

Results for CCn1c(O)c(/C=N/N=C/c2ccc(OC)cc2)c2cc(C3=NNC(=O)CC3)ccc21 ?
Vif-A3G inh: inconclusive; Vif-APOBEC3F blk: 4.47µM*; Epigenetic derep: 7.08µM*

How did Cc1ccc(CNC(=O)c2ccc(Cn3c(=O)c4ccccc4n(CC(=O)Nc4ccc(C)cc4)c3=O)cc2)cc1 do in these assays?
Vif-A3G inh: -5.6%; Vif-APOBEC3F blk: -8.3%; Epigenetic derep: 2.5%

Results for CN1CCc2c(sc(NC(=O)c3ccc(S(=O)(=O)N4CCCC4)cc3)c2C(N)=O)C1 ?
Vif-A3G inh: -27.2%; Vif-APOBEC3F blk: -28.3%

What do the screens show for `O=c1[nH]c(NCc2ccco2)nnc1Cc1ccccc1Cl`?
Vif-A3G inh: 12.6µM*; Epigenetic derep: 3.4%

How did COc1ccc(NC(=O)CCc2nnc3n(Cc4ccccc4Cl)c(=O)c4ccccc4n23)cc1 do in these assays?
Vif-A3G inh: 2.4%; Vif-APOBEC3F blk: -6.4%; Epigenetic derep: 0.0%

What do the screens show for `COc1ccc(Cl)cc1NC(=O)[C@H]1O[C@@H]2OC(C)(C)O[C@@H]2[C@H]2OC(C)(C)O[C@H]21`?
Vif-A3G inh: -6.3%; Vif-APOBEC3F blk: 0.8%; Epigenetic derep: 3.5%

How did CCOc1ccc(NC(=O)Cn2c(=O)n(Cc3ccc(C(=O)NCc4ccc(C)cc4)cc3)c(=O)c3ccccc32)cc1 do in these assays?
Vif-A3G inh: -0.9%; Vif-APOBEC3F blk: 10µM*; Epigenetic derep: inconclusive

What do the screens show for `COc1ccc(/C=N/NC(=O)c2[nH]nc3c2CCc2ccccc2-3)cc1OC`?
Vif-A3G inh: 3.16µM*; Vif-APOBEC3F blk: -4.3%; Epigenetic derep: -1.0%

Results for C(=Cc1cnnc2ccccc12)c1ccccc1 ?
Vif-A3G inh: 1.4%; Vif-APOBEC3F blk: 0.0%

How did CCOC(=O)c1ccc(-c2ccc(/C=C(\C#N)C(=O)Nc3c(C)cccc3Cl)o2)cc1 do in these assays?
Vif-A3G inh: 4.9%; Vif-APOBEC3F blk: inconclusive; Epigenetic derep: 11.2µM*

What do the screens show for `CCOc1ccc(CCNC(=O)c2cc3cc4cc(OC)ccc4nc3s2)cc1OCC`?
Vif-A3G inh: -7.2%; Vif-APOBEC3F blk: -5.7%; Epigenetic derep: 6.3%

Results for COc1cccc(Cn2cnc3c(cnn3C(C)(C)C)c2=O)c1 ?
Vif-A3G inh: -1.2%

What do the screens show for `COc1ccc2nc3sc(C(=O)Nc4cc(Cl)c(OC)cc4OC)cc3cc2c1`?
Vif-A3G inh: inconclusive; Vif-APOBEC3F blk: 7.08µM*; Epigenetic derep: 7.2%

How did Cc1cc(Br)ccc1NC(=O)CSc1c2c(nc3ccccc13)CCC2 do in these assays?
Vif-A3G inh: -2.7%; Vif-APOBEC3F blk: 4.6%; Epigenetic derep: 0.5%

Results for COc1ccccc1C(=O)Nc1ccc(C(=O)OCc2cc(=O)n3nc(C)sc3n2)cc1 ?
Vif-A3G inh: 2.3%; Vif-APOBEC3F blk: 1.8%; Epigenetic derep: 0.0%

What do the screens show for `COc1ccc(/C=C2\SC(=S)N(CCC(=O)N3CCCCC3)C2=O)cc1`?
Vif-A3G inh: -1.3%; Vif-APOBEC3F blk: -3.0%

How did Cc1cccc(/C=C(\C#N)c2nc3ccccc3c(=O)[nH]2)c1 do in these assays?
Vif-A3G inh: 3.1%; Vif-APOBEC3F blk: 1.7%; Epigenetic derep: -1.6%

What do the screens show for `O=C(Cn1c2ccccc2c(=O)c2ccccc21)N/N=C/c1ccc(N2CCCC2)c([N+](=O)[O-])c1`?
Vif-A3G inh: -22.5%; Vif-APOBEC3F blk: inconclusive; Epigenetic derep: -1.0%

What do the screens show for `CN(C)c1ccc(/C=C(/C#N)C(=O)NCc2ccccc2)o1`?
Vif-A3G inh: inconclusive; Vif-APOBEC3F blk: 10µM*; Epigenetic derep: 16.8%

What do the screens show for `N#C/C(=C/c1ccc(O)cc1)c1nc(-c2ccc(-c3ccccc3)cc2)cs1`?
Vif-A3G inh: -8.1%; Vif-APOBEC3F blk: -28.1%; Epigenetic derep: 11.2µM*

What do the screens show for `O=c1[nH]c(/C=C/c2ccccc2F)nc2ccccc12`?
Vif-A3G inh: inconclusive; Vif-APOBEC3F blk: -8.3%

What do the screens show for `CN(C)c1ccc(C2C=C(c3ccc(Cl)cc3OC(F)F)Nc3ncnn32)cc1` (stereo not given)?
Vif-A3G inh: 8.91µM*; Epigenetic derep: 9.0%

How did COc1ccc(/C=C(/C#N)c2nc(-c3ccc(-c4ccccc4)cc3)cs2)cc1 do in these assays?
Vif-A3G inh: -1.3%; Vif-APOBEC3F blk: -2.5%; Epigenetic derep: -1.6%

What do the screens show for `N#C/C(=C/c1ccc(Cl)cc1)c1nc(-c2ccc(Br)cc2)cs1`?
Vif-A3G inh: -4.9%; Vif-APOBEC3F blk: 3.7%; Epigenetic derep: 0.0%

Results for CCCN1CCc2c(sc(NC(=O)c3ccc(S(=O)(=O)N4CCN(C(=O)OCC)CC4)cc3)c2C(N)=O)C1 ?
Vif-A3G inh: inconclusive; Vif-APOBEC3F blk: 10µM*

How did N#C/C(=C\Nc1ccc2cn[nH]c2c1)c1nc(-c2ccc(Cl)cc2)cs1 do in these assays?
Vif-A3G inh: -21.5%; Vif-APOBEC3F blk: 22.4µM*; Epigenetic derep: 7.4%

What do the screens show for `O=C(Cn1c2ccccc2c(=O)c2ccccc21)N/N=C/c1cc([N+](=O)[O-])ccc1N1CCCCCC1`?
Vif-A3G inh: -2.1%; Vif-APOBEC3F blk: 4.0%; Epigenetic derep: 20µM*

What do the screens show for `CC1=C/C(=C\C=C(C#N)C#N)N(C)c2ccccc21`?
Vif-A3G inh: 1.78µM*; Vif-APOBEC3F blk: inconclusive; Epigenetic derep: inconclusive

How did O=C(Nc1ccc(Cl)cc1Cl)[C@@H]1CC=C[C@@H]2CCN(Cc3ccccc3)C(=O)[C@@H]21 do in these assays?
Vif-A3G inh: 4.0%

How did CCCN1CCc2c(sc(NC(=O)c3ccc(S(=O)(=O)N(C)c4ccccc4)cc3)c2C(=O)NC)C1 do in these assays?
Vif-A3G inh: 22.4µM*; Vif-APOBEC3F blk: inconclusive

How did Cc1ccc(N(C)C(CNS(=O)(=O)c2ccccc2)c2ccccc2)cc1 (stereo not given) do in these assays?
Epigenetic derep: -0.9%

What do the screens show for `Cc1ccc(C)c(-n2nnc(-c3nc(-c4ccccc4C)no3)c2C)c1`?
Vif-A3G inh: 7.7%; Vif-APOBEC3F blk: 0.9%; Epigenetic derep: -2.0%

What do the screens show for `CN1/C(=C/C=C(C#N)C#N)C(C)(C)c2ccccc21`?
Vif-A3G inh: -30.4%; Vif-APOBEC3F blk: inconclusive; Epigenetic derep: 0.8%

Results for Cc1nc2ccn(Cc3cccnc3)c(=O)c2cc1C(=O)N1CCN(c2ccc(F)cc2)CC1 ?
Vif-A3G inh: -3.5%; Vif-APOBEC3F blk: 0.1%; Epigenetic derep: 0.0%

What do the screens show for `O=c1[nH]c(/C=C/c2cccc3ccccc23)nc2ccccc12`?
Vif-A3G inh: inconclusive; Vif-APOBEC3F blk: 12.6µM*; Epigenetic derep: inconclusive

How did N#C/C(=C/c1ccccc1)C(=O)NCc1ccccc1 do in these assays?
Vif-A3G inh: -16.4%; Vif-APOBEC3F blk: -37.4%; Epigenetic derep: -2.5%

Results for Cc1ccc(C2C=C(c3ccccc3OC(F)F)Nc3ncnn32)cc1 (stereo not given) ?
Vif-A3G inh: -8.2%; Vif-APOBEC3F blk: 6.4%; Epigenetic derep: -1.1%

What do the screens show for `CC/C(C)=N\N=C\c1c(O)n(CC)c2cc(C3=NNC(=O)CC3)ccc12`?
Vif-A3G inh: -0.6%; Vif-APOBEC3F blk: -6.4%; Epigenetic derep: 0.0%

Results for N#C/C(=C\Nc1ccc2cn[nH]c2c1)c1nc(-c2ccccc2)cs1 ?
Vif-A3G inh: -20.9%; Vif-APOBEC3F blk: -27.4%; Epigenetic derep: -2.1%

High-throughput results (PubChem)
